The supplement of paper PMC11732987, “Enantioselective OTUD7B fragment discovery through chemoproteomics screening and high-throughput optimisation” (Communications Chemistry, 2025)

Experiments:
Assay in all cases: log2 ratio of Biotin-Ahx-Ub-VS probe labelling (fragment/DMSO); higher = less target engagement (more negative = stronger competition), active = hit call of the paper (q ≤ 0.05, log2 ratio ≤ -1)
Settings in all cases: compound concentration: 200 uM; treatment time: 3 h
[1] = biological target: USP9X (UniProt Q93008)
Outline: (§1)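 Labelled DUBs from HEK293T lysate were NeutrAvidin-enriched, digested with LysC and trypsin, and run by diaPASEF LC-MS/MS. Before that, each 495 µg sample in Tris/CHAPS/IGEPAL buffer with protease inhibitors was treated in triplicate with fragment at 200 µM or vehicle for 3 h, then with Biotin-Ahx-Ub-VS at 0.5 µM final for 1 h. Values are average log2 ratios of fragment over vehicle by unpaired t-test, based on global-median-normalised Spectronaut label-free quantities from proteins with ≥2 unique peptides.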

[2] = biological target: UniProt O00487
Sequence of UniProt O00487 (O00487 whole entry): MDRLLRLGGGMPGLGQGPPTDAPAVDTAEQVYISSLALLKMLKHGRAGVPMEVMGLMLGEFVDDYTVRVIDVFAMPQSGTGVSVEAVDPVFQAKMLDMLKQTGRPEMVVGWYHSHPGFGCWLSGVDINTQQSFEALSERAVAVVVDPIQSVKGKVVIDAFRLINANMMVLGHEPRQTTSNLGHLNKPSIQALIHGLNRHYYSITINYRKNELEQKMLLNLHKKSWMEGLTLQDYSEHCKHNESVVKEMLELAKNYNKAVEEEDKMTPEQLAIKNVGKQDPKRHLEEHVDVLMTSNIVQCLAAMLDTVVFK
Outline: as §1

[3] = biological target: UniProt O00507
Sequence of UniProt O00507 (O00507 whole entry): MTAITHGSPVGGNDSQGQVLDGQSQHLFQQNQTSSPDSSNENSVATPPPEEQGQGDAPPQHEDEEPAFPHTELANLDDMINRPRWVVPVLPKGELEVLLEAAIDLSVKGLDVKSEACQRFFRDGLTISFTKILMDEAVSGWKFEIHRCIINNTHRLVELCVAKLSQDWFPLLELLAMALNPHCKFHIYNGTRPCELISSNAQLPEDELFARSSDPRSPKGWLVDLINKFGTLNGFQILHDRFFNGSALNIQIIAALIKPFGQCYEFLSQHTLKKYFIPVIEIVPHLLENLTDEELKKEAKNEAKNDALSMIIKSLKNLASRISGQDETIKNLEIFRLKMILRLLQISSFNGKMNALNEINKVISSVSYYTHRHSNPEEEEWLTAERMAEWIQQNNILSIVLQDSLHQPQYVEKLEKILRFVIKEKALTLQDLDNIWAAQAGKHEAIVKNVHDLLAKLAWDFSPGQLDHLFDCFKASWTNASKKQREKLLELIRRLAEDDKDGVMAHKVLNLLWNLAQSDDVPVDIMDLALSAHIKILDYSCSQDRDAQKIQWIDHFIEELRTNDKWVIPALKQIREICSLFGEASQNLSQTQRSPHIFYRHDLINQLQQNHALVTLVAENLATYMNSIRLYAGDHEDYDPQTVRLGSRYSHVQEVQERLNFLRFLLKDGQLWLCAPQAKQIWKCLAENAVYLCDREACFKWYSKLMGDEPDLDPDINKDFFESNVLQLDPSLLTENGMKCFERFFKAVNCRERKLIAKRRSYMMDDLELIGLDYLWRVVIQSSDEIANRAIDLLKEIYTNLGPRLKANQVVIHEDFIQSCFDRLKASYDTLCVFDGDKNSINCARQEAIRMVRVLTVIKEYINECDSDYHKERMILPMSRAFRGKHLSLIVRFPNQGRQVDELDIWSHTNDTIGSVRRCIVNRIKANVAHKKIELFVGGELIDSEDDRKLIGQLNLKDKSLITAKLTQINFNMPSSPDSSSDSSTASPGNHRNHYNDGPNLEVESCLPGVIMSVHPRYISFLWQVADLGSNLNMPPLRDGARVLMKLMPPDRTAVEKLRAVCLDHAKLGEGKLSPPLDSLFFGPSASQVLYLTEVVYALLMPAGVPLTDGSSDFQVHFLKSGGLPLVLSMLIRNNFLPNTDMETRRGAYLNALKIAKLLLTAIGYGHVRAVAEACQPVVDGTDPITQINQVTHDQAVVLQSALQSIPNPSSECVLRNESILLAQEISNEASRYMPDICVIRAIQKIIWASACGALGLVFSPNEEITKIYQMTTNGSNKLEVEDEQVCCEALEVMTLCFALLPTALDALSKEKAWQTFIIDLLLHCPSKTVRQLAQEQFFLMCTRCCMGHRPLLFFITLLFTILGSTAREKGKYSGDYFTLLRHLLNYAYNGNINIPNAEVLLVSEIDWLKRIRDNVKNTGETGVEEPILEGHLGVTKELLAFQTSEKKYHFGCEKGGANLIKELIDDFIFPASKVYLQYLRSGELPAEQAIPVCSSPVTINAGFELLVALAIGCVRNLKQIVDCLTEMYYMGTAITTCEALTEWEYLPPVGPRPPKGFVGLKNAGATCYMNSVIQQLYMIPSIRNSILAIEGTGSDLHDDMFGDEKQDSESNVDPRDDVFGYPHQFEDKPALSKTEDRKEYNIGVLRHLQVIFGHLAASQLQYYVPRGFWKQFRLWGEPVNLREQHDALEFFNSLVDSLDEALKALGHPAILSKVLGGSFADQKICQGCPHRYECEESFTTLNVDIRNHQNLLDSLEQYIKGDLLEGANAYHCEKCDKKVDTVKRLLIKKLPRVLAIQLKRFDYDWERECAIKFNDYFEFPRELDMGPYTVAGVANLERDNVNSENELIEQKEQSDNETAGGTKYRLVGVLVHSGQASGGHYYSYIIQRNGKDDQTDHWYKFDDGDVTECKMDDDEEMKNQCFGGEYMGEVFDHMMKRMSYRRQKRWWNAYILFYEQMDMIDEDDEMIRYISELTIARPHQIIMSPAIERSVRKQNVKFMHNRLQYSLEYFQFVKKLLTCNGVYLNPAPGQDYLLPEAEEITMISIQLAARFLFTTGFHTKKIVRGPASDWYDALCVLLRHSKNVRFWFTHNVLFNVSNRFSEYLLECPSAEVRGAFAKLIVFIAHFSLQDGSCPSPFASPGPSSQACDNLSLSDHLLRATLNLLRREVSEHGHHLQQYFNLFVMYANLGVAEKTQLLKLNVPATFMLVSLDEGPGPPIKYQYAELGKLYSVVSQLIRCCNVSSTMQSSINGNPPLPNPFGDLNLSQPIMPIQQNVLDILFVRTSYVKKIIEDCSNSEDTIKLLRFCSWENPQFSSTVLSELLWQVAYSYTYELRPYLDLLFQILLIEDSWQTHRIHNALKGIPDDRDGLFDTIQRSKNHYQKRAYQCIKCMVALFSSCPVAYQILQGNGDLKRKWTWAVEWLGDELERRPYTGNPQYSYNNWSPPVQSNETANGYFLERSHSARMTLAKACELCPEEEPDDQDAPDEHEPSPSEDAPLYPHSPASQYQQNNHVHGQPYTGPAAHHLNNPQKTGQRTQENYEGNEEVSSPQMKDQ
Outline: as §1

[4] = biological target: UniProt P51784
Sequence of UniProt P51784 (P51784 whole entry): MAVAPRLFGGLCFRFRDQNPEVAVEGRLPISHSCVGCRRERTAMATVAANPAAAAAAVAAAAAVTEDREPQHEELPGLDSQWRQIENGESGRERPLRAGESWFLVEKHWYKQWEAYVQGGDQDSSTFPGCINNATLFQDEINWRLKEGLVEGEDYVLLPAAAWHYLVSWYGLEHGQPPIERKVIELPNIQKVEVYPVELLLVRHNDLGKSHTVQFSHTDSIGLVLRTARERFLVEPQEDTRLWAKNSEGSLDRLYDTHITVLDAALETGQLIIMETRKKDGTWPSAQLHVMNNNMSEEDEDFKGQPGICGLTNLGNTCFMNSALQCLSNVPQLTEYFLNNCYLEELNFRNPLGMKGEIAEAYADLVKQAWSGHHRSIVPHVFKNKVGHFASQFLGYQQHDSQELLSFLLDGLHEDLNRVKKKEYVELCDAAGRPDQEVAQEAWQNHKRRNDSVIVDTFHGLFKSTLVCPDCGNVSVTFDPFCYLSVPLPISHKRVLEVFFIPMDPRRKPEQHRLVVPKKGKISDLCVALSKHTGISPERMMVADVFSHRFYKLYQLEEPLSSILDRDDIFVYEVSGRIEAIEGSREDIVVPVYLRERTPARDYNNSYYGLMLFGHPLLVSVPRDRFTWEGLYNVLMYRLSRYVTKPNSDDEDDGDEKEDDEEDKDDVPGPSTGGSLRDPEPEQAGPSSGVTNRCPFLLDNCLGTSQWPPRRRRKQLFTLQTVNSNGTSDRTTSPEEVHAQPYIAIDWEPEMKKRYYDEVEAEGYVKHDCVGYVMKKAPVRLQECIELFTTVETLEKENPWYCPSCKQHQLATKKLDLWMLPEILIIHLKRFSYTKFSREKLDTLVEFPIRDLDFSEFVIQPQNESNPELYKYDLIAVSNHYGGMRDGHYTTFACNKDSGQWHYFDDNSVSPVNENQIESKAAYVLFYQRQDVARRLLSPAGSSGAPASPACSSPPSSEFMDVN
Outline: as §1

[5] = biological target: T1, UniProt Q5T2D3
T1 sequence (whole entry): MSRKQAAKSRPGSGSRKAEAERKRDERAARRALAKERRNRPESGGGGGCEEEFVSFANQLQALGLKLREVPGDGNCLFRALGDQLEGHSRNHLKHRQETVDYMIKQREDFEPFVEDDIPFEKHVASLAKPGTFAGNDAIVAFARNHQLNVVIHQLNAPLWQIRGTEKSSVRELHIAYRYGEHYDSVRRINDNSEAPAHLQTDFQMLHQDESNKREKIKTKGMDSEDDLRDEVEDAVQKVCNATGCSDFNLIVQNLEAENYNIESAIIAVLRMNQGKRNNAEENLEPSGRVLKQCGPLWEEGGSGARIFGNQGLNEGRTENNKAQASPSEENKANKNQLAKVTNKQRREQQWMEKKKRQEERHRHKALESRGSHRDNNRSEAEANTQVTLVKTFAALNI
Outline: as §1

[6] = biological target: T2, UniProt Q8TE49
T2 sequence (whole entry): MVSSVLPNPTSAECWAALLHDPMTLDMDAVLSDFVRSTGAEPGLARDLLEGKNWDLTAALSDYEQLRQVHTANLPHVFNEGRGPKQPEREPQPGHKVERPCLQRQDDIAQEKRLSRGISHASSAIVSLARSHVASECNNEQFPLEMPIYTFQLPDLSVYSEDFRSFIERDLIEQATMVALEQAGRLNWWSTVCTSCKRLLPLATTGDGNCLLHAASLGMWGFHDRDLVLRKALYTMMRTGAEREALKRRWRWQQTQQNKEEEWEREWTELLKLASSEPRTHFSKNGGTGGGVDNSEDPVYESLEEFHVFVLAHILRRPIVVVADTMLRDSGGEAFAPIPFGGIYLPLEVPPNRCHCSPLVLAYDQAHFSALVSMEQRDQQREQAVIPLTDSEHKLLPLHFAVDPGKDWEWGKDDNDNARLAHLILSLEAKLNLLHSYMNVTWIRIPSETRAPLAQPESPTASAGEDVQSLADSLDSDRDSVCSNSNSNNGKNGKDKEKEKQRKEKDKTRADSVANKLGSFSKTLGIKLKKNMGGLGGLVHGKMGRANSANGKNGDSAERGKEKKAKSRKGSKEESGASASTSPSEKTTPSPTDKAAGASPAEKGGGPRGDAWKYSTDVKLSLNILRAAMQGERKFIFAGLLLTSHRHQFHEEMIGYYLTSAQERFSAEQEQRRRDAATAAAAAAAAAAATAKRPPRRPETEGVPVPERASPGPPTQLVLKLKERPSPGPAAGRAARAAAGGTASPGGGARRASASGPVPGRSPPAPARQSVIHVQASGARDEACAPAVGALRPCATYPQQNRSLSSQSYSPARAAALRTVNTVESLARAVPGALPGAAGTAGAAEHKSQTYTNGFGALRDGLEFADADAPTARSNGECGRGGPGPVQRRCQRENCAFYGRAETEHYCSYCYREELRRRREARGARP
Outline: as §1

[7] = biological target: T3, UniProt Q9P2H5
T3 sequence (whole entry): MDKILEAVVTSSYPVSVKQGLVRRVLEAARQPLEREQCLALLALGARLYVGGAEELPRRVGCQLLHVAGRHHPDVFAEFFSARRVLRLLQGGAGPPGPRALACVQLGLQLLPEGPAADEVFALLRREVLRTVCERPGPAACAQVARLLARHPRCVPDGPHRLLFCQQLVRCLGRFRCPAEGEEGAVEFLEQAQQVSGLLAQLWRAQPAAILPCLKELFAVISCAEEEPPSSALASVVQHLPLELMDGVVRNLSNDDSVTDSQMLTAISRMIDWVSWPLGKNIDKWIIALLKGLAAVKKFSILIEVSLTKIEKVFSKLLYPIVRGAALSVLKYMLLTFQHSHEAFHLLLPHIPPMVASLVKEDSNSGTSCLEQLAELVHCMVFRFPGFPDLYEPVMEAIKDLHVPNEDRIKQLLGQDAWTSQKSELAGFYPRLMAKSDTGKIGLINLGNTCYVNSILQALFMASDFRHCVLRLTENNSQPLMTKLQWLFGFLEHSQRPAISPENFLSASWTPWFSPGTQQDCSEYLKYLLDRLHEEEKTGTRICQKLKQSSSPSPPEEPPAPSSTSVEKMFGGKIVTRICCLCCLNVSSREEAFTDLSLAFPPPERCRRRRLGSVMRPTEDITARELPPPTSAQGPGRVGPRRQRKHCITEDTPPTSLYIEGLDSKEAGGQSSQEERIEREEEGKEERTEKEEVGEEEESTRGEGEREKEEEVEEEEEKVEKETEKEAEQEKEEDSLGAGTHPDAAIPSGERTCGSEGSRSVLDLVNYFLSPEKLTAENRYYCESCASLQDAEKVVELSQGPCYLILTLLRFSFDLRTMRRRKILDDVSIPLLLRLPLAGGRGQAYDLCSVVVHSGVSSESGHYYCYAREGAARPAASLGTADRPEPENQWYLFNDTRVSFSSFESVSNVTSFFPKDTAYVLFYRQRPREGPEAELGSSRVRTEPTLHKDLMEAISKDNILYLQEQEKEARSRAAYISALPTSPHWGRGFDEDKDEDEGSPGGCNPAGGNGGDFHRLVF
Outline: as §1

[8] = biological target: T4, UniProt Q9UGI0
T4 sequence (whole entry): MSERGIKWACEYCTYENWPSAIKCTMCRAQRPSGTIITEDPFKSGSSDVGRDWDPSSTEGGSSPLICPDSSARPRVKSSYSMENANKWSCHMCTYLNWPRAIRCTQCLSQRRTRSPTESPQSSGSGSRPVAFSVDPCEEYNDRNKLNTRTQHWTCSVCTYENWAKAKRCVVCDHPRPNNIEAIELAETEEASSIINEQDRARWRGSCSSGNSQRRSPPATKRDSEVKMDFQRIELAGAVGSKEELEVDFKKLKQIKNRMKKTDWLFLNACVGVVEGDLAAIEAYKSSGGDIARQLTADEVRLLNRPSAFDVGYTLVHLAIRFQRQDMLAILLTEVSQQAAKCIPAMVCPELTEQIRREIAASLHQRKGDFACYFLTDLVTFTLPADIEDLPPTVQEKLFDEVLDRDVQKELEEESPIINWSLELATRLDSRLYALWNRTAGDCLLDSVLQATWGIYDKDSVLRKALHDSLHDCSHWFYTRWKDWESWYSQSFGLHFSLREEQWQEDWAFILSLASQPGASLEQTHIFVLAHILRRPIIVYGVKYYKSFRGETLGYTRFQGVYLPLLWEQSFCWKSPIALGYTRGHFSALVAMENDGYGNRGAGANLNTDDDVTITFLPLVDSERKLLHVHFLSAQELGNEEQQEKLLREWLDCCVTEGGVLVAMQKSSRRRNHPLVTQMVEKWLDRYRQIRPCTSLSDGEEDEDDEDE
Outline: as §1

[9] = biological target: T5, YOD1 (UniProt Q5VVQ6)
T5 sequence (whole entry): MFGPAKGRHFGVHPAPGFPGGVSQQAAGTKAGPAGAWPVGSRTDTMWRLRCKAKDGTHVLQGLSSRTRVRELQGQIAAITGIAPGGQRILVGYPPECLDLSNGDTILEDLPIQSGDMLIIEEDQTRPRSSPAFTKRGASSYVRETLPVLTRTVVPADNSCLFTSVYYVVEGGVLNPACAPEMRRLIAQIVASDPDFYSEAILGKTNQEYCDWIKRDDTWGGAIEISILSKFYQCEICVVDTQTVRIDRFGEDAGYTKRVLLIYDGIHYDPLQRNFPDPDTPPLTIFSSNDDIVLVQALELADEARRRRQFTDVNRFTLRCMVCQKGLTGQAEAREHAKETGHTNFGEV
Outline: as §1

Measured: log2 ratio of Biotin-Ahx-Ub-VS probe labelling

O=C(CCl)N1CCC(c2ccn[nH]2)C1 (centres undefined)
inactive: [1] -0.391 | [2] 0.0518 | [3] -0.147 | [4] -0.136 | [5] -0.179 | [6] -0.464 | [7] -0.282 | [8] -0.767 | [9] 0.0756
